Experimental data reported in the supplement of paper PMC10849652.
Targets with a hit are over-represented here; the source holds about 7,900 in all. About 0.6% of all pairs of compound and target were hits. Values without a mark were called inactive.

Key:
Test in all cases: log2 fold change, soluble protein after heating vs DMSO (PISA); higher = thermal stabilisation; K562 cells, 10 uM, 30 min; active = over 0.2 and 3.5 SD of the protein, either way, in both replicates (recomputed)
bafetinib = compound: Cc1ccc(NC(=O)c2ccc(CN3CC[C@H](N(C)C)C3)c(C(F)(F)F)c2)cc1Nc1nccc(-c2cncnc2)n1 [bafetinib]
In short: (§1)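 Aliquots of K562 cells (2×10^6 cells/mL) treated with 10 μM compound for 30 min were heated for 3 min over 48°C-58°C. After pooling and extraction in PBS with 0.5% NP-40 at 4°C, soluble protein from a 21,000xg, 90 min spin was quantified by TMTpro 16plex LC-MS/MS with channel sums equalised. Thermal stability is expressed against control samples, from duplicates, as a log2 fold change.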

[1] = compound: Cc1cccc(CC(=O)N2CCc3c2ccc(-c2cn(C)c4ncnc(N)c24)c3F)n1
In short: as §1

nilotinib = compound: Cc1cn(-c2cc(NC(=O)c3ccc(C)c(Nc4nccc(-c5cccnc5)n4)c3)cc(C(F)(F)F)c2)cn1 [nilotinib]
In short: as §1

[2] = compound: Cc1nc(Nc2n[nH]c3c2CN(C(=O)N[C@H](CN(C)C)c2ccccc2)C3(C)C)c2sccc2n1
In short: as §1

dasatinib = compound: Cc1nc(Nc2ncc(C(=O)Nc3c(C)cccc3Cl)s2)cc(N2CCN(CCO)CC2)n1 [dasatinib]
In short: as §1

[3] = compound: Cc1ncc(-c2ccnc(Nc3ccc(S(C)(=O)=O)cc3)n2)n1C(C)C
In short: as §1

vorinostat = compound: O=C(CCCCCCC(=O)Nc1ccccc1)NO [vorinostat]
In short: as §1

citarinostat = compound: O=C(CCCCCCNC(=O)c1cnc(N(c2ccccc2)c2ccccc2Cl)nc1)NO [citarinostat]
In short: as §1

[4] = compound: O=C1NC(=O)C(c2cnc3ccccn23)=C1c1cn2c3c(cc(F)cc13)CN(C(=O)N1CCCCC1)CC2
In short: as §1

[5] = compound: c1cc(OCCN2CCCCC2)cc(-c2n[nH]c3ccc(-c4nnc[nH]4)cc23)c1
In short: as §1

[6] = compound: Cn1cc(-c2ccc3c(c2)CCN3C(=O)Cc2cccc(C(F)(F)F)c2)c2c(N)ncnc21
In short: as §1

[7] = compound: Cn1cc(-c2ccc3nnc(C(F)(F)c4ccc5ncccc5c4)n3n2)cn1
In short: as §1

tipifarnib = compound: Cn1cncc1[C@@](N)(c1ccc(Cl)cc1)c1ccc2c(c1)c(-c1cccc(Cl)c1)cc(=O)n2C [tipifarnib]
In short: as §1

mubritinib = compound: FC(F)(F)c1ccc(/C=C/c2nc(COc3ccc(CCCCn4ccnn4)cc3)co2)cc1 [mubritinib]
In short: as §1

[8] = compound: NC(=O)Nc1cc(-c2cccc(F)c2)sc1C(=O)N[C@H]1CCCNC1
In short: as §1

[9] = compound: NC(=O)c1cnc(N[C@@H]2CCCC[C@@H]2N)nc1Nc1cccc(-n2nccn2)c1
In short: as §1

[10] = compound: NC1(c2ccc(-c3nc4ccn5c(=O)[nH]nc5c4cc3-c3ccccc3)cc2)CCC1
In short: as §1

[11] = compound: NCC(=O)Nc1ccc(-n2nc(C(F)(F)F)cc2-c2ccc3c(ccc4ccccc43)c2)cc1
In short: as §1

entinostat = compound: Nc1ccccc1NC(=O)c1ccc(CNC(=O)OCc2cccnc2)cc1 [entinostat]
In short: as §1

silmitasertib = compound: O=C(O)c1ccc2c(c1)nc(Nc1cccc(Cl)c1)c1ccncc12 [silmitasertib]
In short: as §1

UniProt Q9BSQ5, sequence (Q9BSQ5 whole entry, looked up): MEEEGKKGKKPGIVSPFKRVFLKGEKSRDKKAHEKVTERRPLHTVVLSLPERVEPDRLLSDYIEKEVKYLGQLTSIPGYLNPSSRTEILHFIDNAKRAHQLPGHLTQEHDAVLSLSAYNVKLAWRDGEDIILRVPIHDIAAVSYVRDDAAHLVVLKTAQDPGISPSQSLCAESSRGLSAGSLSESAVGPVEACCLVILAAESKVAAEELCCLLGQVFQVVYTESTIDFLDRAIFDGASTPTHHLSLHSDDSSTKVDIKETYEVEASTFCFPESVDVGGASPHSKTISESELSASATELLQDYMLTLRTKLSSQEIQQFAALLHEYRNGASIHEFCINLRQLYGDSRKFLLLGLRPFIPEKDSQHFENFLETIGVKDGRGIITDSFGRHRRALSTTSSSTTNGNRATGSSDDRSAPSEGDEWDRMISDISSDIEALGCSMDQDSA
UniProt Q9Y2V0, sequence (Q9Y2V0 whole entry, looked up): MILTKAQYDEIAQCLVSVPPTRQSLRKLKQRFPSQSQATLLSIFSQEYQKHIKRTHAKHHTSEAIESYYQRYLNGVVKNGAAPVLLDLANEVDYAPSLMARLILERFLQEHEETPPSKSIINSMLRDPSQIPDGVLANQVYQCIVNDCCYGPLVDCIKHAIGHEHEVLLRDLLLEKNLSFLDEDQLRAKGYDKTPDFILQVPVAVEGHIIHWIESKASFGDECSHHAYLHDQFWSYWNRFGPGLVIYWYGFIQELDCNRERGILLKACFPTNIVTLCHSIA
UniProt P55210, sequence (P55210 whole entry, looked up): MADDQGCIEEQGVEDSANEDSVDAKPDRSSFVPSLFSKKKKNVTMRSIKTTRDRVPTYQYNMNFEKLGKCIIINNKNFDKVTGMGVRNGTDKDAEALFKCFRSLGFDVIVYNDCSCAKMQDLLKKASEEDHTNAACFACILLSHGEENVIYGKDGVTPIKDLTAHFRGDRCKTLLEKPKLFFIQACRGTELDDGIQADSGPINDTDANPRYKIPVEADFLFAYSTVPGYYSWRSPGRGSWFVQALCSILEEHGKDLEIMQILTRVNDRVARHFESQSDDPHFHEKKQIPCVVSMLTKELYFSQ
UniProt P33552, sequence (P33552 whole entry, looked up): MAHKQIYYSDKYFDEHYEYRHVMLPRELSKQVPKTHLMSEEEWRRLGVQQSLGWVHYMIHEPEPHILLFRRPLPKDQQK
UniProt Q96F85, sequence (Q96F85 whole entry, looked up): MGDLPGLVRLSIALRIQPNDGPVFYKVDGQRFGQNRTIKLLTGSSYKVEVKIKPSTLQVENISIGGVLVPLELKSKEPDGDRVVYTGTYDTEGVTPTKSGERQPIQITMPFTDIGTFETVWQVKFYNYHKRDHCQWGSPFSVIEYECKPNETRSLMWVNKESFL
UniProt Q69YH5, sequence (Q69YH5 whole entry, looked up): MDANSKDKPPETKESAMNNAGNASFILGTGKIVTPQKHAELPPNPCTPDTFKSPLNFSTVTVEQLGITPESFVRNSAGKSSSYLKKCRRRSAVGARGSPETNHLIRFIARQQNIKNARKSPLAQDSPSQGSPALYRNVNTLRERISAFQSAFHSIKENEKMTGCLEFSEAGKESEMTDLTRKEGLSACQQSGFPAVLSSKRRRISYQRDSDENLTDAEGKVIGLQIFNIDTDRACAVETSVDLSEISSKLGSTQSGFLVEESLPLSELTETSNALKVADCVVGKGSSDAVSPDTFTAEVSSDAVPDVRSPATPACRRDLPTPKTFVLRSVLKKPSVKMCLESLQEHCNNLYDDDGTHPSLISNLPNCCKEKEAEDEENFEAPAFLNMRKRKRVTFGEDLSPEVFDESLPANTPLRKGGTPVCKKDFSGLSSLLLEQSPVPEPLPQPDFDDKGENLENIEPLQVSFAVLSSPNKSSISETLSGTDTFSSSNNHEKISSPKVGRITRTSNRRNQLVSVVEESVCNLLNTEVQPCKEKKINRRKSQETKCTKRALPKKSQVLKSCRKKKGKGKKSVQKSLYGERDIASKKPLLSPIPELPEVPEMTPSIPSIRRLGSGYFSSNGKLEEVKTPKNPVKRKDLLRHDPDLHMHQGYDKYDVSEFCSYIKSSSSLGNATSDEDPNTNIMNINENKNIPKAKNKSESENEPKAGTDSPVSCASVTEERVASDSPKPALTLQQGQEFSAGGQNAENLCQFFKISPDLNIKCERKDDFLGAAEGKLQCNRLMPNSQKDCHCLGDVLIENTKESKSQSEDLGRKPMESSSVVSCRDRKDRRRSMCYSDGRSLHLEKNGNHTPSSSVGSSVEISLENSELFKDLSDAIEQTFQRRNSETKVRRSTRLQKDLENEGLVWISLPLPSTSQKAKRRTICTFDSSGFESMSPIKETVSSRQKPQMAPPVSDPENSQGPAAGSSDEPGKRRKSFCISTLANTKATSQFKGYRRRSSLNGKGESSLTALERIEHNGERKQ
UniProt P49336, sequence (P49336 whole entry, looked up): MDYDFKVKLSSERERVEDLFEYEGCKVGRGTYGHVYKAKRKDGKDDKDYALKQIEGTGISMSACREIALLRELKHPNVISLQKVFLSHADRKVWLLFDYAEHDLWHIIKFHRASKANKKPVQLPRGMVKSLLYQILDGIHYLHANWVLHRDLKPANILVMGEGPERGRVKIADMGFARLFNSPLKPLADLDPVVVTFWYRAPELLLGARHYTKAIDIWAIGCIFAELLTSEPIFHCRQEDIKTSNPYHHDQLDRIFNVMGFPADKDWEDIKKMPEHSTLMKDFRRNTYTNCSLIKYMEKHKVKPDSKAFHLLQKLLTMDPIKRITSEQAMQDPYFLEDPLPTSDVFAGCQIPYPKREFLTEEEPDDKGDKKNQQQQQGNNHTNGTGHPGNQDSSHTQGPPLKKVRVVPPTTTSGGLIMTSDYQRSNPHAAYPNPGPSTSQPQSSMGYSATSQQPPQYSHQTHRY
UniProt Q9NRR8, sequence (Q9NRR8 whole entry, looked up): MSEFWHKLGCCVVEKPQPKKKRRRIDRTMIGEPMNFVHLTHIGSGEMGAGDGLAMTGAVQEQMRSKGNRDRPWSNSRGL
UniProt Q9BWU1, sequence (Q9BWU1 whole entry, looked up): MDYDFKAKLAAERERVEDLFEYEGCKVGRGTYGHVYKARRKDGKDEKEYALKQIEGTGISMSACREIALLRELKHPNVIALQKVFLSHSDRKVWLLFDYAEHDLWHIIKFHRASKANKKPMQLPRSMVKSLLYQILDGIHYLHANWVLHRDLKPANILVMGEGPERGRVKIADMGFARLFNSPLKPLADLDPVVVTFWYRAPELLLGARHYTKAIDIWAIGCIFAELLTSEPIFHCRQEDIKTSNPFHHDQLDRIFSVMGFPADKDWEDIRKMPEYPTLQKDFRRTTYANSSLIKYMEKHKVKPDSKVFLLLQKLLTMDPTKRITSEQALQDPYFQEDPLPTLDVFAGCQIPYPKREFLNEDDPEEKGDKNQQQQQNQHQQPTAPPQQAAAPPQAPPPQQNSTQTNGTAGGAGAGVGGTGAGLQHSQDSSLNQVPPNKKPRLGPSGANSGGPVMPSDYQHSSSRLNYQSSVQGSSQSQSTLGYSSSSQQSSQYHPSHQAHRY
UniProt Q53ET0, sequence (Q53ET0 whole entry, looked up): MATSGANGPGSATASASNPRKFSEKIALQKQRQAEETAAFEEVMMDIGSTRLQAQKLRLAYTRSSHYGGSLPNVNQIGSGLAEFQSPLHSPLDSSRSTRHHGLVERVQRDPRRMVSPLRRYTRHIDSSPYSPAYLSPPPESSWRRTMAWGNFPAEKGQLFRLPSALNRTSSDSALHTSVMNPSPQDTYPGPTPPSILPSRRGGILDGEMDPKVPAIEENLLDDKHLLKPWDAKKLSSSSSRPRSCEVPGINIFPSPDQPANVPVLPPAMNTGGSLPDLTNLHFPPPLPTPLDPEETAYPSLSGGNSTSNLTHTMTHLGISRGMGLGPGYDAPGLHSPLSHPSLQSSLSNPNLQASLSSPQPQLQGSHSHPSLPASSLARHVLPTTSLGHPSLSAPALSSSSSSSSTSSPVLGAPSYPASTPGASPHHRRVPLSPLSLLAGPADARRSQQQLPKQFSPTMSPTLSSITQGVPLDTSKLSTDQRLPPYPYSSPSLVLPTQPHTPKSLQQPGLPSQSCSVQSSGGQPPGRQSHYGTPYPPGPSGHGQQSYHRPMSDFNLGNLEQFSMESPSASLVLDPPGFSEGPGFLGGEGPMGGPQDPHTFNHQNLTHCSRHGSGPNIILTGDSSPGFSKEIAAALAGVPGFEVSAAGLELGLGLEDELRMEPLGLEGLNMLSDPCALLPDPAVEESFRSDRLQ
UniProt O14936, sequence (O14936 whole entry, looked up): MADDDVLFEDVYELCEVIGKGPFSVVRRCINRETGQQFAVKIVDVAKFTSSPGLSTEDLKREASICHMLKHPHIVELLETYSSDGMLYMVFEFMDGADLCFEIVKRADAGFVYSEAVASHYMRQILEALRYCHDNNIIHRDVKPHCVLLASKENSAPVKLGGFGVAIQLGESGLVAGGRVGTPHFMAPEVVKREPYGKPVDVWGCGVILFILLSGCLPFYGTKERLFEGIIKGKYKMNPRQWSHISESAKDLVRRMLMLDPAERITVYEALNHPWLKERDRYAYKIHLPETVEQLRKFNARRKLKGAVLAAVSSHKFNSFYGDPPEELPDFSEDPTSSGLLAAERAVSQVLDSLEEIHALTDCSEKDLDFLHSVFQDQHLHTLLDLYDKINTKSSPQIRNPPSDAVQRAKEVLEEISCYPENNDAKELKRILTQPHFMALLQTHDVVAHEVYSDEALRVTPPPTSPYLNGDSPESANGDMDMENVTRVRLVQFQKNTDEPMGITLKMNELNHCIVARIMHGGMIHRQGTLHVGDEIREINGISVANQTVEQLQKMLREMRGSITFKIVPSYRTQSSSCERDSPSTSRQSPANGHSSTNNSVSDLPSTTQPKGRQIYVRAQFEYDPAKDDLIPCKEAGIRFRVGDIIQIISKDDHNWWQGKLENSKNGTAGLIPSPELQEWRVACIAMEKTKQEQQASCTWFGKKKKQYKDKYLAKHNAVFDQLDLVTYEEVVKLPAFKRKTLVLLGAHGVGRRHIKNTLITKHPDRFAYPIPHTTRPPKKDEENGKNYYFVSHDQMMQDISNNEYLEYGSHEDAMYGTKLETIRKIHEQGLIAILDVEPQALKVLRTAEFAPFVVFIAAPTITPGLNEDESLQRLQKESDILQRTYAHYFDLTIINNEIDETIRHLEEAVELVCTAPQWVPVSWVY

Target	log2 fold change (bafetinib)	log2 fold change [1]	log2 fold change (nilotinib)	log2 fold change [2]	log2 fold change (dasatinib)	log2 fold change [3]	log2 fold change (vorinostat)	log2 fold change (citarinostat)	log2 fold change [4]	log2 fold change [5]	log2 fold change [6]	log2 fold change [7]	log2 fold change (tipifarnib)	log2 fold change (mubritinib)	log2 fold change [8]	log2 fold change [9]	log2 fold change [10]	log2 fold change [11]	log2 fold change (entinostat)	log2 fold change (silmitasertib)
CASP7 isoform 3 (UniProt P55210)	-1.01 (active)	-0.401	0.145	-0.001	-0.239	-0.102	0.044	-0.058	-0.048	0.021										
CDK8 (UniProt P49336)	0.109	0.014			0.067		0.038	-0.002	0.036	-0.019	0.057	0.018	0	0.01	-0.038	0.011	0.036	0.014	-0.152	0.175
CCM2 isoform 2 (UniProt Q9BSQ5)	-0.059	-0.038			-0.003		-0.038	-0.073	-0.136	0.069	0.043	-0.021	-0.024	-0.061	-0.103		-0.09	-0.067	0.326 (active)	0.048
CKS2 (UniProt P33552)	-0.021	0.048	-0.008	-0.188	0.096	-0.222	0.28	-0.092		-0.071			-0.047	0.325		-0.021	-0.039			0.065
CDC42SE1 (UniProt Q9NRR8)	-0.37		0.055	0.055	-0.022	-0.155		-0.048	-0.065	-0.103	0.107	-0.002	-0.01	-0.065	-0.244	0.055	-0.065	-0.002	-0.042	0.128
C15orf41 (UniProt Q9Y2V0)		-0.101			-0.357 (active)		0.069	0.07	0.023	-0.007	-0.097	-0.088	-0.087		-0.076	-0.046		-0.061	-0.01	
CRTC2 (UniProt Q53ET0)	-0.035		0.038	0.01		-0.094		-0.099	-0.125	-0.143		-0.081	-0.092	0.022	-0.814 (active)	-0.001	-0.13	0.038	0.004	0.092
CNRIP1 (UniProt Q96F85)			-0.066	-0.071		0.056			0.738 (active)			0.038	-0.075	-0.148			0.258			-0.13
CDK19 (UniProt Q9BWU1)		-0.014	-0.266	0.297	0.101	0.338	0.016	-0.265	0.16	-0.089	-0.01	-0.054	-0.045	0.112	-0.131	-0.135	-0.093	-0.018	-0.085	0.327
CASK (UniProt O14936)					0.096											0.026				
CARD9 (UniProt Q9H257)												0.085				0.37				
CDCA2 (UniProt Q69YH5)		-0.065	0.164	-0.114		0.042	0	-0.27	0.035	0.243	0.159	-0.215	0.182	-0.256	-0.034	-0.096	-0.003	0.037	-0.11	0.133
